# Test results reported in article PMC7826789 (International Journal of Molecular Sciences, 2021).
# System: AKT2
# Settings: Compound Concentration (nM):1000
# 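Note: KINOMEscan scanMAX binding as percent activity remaining versus control; lower means stronger binding.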
row,SMILES,Percent Control
1,Cl.O=C(Nc1ccc(Oc2ccc3[nH]c(NC(=O)c4ccco4)nc3c2)cc1)Nc1cc(C(F)(F)F)ccc1F [GW683134A],100%
2,O=C(Nc1n[nH]c2nc(-c3ccc(O)cc3)c(Br)cc12)C1CC1 [SB-725317],100%
3,COc1cc2ncnc(Nc3ccc4c(cnn4Cc4ccccc4)c3)c2cc1OC.Cl [GW282449A],100%
4,CN(C)CCNC(=O)Nc1ccc(N(C)c2ccnc(Nc3ccc(CS(C)(=O)=O)cc3)n2)cc1.Cl [GW830900A],100%
5,CC1=C(C(=O)Nc2ccc3[nH]ncc3c2)C(c2ccc(Cl)c(Cl)c2)CC(=O)N1 (stereo not drawn) [GSK299115A],100%
6,COc1ccc(COc2ccc(Cc3cnc(N)nc3N)cc2OC)cc1 [GW632580X],100%
7,CCS(=O)(=O)c1ccc(OC)c(Nc2ncc(-c3cccc(F)c3)o2)c1 [GW621970X],100%
8,COc1cc(/C=N/Nc2ncnc3[nH]ncc23)ccc1O [GW578748X],100%
9,C/C(Nc1ccc(S(N)(=O)=O)cc1)=C1/C(=O)Nc2ccccc21 [GW335962X],94%
10,CN1CCN(C(=O)c2ccc(NC(=O)Nc3ccc(N(C)c4ccnc(Nc5ccc(CS(C)(=O)=O)cc5)n4)cc3)cc2)CC1.Cl [GW830263A],100%
11,CC1=C(C(=O)Nc2ccc3[nH]ncc3c2)C(c2ccc3ccccc3c2)CC(=O)N1 (stereo not drawn) [GSK270822A],100%
12,COc1ccc2cc(-c3c(-c4ccncc4)nc(-c4ccc(S(C)(=O)=O)cc4C)n3C)ccc2c1 [SB-633825],94%
